HIF-2a block: HIF-2a reporter inhibitors, primary screen, luminescence, 786-0 RCC cells; 786-0 RCC cells HIF-2a reporter, luciferase luminescence, overnight; inhibition, % at 18.8 µM; 360,000 tested, 0.72% active;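 active = inhibition of the luminescence signal of 40% or more relative to plate controls, in a single-dose primary screen at 18.75 µM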
TWEAK Fn14 block: inhibitors of TWEAK-Fn14 signaling, primary screen, luciferase reporter cells, uHTS; TWEAK-stimulated Fn14 reporter cells, luciferase luminescence, 8 h; inhibition, % at 10 µM; 360,000 tested, 2% active; AID 1159606, 2016; in the data active = inhibition above about 50%
CF NFkB inh: inhibitors of PAF-induced NF-kB signaling, primary screen, cell-based, GFP fluorescence, uHTS. KKLEB NF-kB-GFP reporter, GFP fluorescence overnight. AID 588850, 2011. 360,000 tested, 0.86% active. inhibition, % at 5 µM;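 active = at least 50% inhibition at 5 µM, scaled per plate between neutral and stimulator controls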;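 also: PAF is a Pseudomonas aeruginosa culture filtrate used as stimulus; plate controls were PAF-stimulated DMSO wells for no effect and unstimulated DMSO wells for full effect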
LGR2 inh: inhibitors of bursicon-induced LGR2 CRE-luciferase signal, primary screen, cell-based, HEK293, CRE-luciferase reporter, bursicon stimulation | bursicon-stimulated, 4 h | inhibition, % at 9.99 µM | 380,000 tested, 0.35% active | AID 720647, 2013;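 active = drop in luminescence signal, shown as inhibition above about 50% in the replicate tests, limit read from the data, passing the limit was not always enough; inconclusive = probably only some replicates passing the limit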;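 also: agonist challenge used bursicon conditioned medium at about half maximal strength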
KKLEB tox: cytotoxicity in KKLEB CF airway cells, primary screen, cytotoxicity control for CF NF-kB inhibitor project, cell-based, uHTS, fluorescence assay plates. KKLEB CF airway cells viability, ATPlite luminescence, overnight; active compounds read low; cells stimulated with P. aeruginosa culture filtrate. activity change (cytotoxicity), % at 5 µM. 360,000 tested, 0.36% active. AID 602141, 2011;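 active = corrected activity change at or below -50% at 5 µM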
iPSC survival up: enhancers of single-cell hiPSC survival, primary screen, ATPlite luminescence. AID 602274, 2012. 100% = ROCK inhibitor wells, 0% = DMSO. 360,000 tested, 0.044% active. survival enhancement, % at 20 µM; in the data active = survival enhancement above about 18%;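 also: cells exposed to compounds for 16 hours before the ATP read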
Mdm2 MdmX conf: retested Mdm2-MdmX interaction blockers, confirmation, cell-based, luminescence, single concentration, set 2; shares compounds with HIF-2a block; SaOS-2 split-luciferase Mdm2/MdmX complementation; inhibition, % at 8 µM; 740 tested, 99% active; AID 504601, 2011;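 active = mean inhibition of the luminescence signal across two replicates at or above 26 percent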
Target sequence (O15151 whole entry, looked up): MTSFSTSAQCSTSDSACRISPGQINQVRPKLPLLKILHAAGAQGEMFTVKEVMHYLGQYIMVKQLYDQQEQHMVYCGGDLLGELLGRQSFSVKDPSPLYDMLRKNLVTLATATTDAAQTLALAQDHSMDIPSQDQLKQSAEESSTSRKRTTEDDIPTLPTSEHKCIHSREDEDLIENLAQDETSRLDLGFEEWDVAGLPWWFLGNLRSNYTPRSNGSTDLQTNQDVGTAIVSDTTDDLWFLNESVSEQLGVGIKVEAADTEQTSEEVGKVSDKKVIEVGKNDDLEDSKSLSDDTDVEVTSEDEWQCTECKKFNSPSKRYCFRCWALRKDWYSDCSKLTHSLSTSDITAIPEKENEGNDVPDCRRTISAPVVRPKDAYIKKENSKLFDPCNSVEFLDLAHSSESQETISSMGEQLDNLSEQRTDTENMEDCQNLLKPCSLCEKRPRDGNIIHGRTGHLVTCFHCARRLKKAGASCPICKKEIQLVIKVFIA
Target sequence (Q00987 whole entry, looked up): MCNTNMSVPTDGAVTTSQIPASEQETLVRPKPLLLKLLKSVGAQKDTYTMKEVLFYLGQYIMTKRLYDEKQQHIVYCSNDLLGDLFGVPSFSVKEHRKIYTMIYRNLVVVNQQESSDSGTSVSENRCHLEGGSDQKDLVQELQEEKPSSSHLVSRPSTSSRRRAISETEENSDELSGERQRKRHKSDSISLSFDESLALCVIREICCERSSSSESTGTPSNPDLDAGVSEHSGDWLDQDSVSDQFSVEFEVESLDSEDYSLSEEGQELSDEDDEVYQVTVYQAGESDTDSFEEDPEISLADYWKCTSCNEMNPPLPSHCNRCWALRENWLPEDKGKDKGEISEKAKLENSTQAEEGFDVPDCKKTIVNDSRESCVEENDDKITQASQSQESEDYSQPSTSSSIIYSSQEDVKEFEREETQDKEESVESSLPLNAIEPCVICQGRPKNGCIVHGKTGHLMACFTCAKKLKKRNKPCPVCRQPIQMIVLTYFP
HIF-2a inh conf: HIF-2a reporter inhibitor retest, confirmation, luminescence, 786-0 RCC cells; inhibition, % at 18.8 µM; 1,800 tested, 56% active; HIF-2a luciferase reporter luminescence, overnight; shares compounds with HIF-2a block; AID 651580, 2012;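 active = mean inhibition across four replicates of at least 40 percent at the single tested concentration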
HIF-1a counter: HIF-1a luciferase reporter signal reduction – MiaPaCa-2 cells, single concentration, counter-screen for HIF-2a inhibitor project, confirmation | AID 651589, 2012 | inhibition, % at 18.8 µM | MiaPaCa-2 HIF-1a luciferase reporter, desferoxamine, overnight | 1,800 tested, 72% active | shares compounds with HIF-2a block;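 active = mean inhibition of the reporter signal across four replicates at the single tested dose of 50% or more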
The depositor's hits bear a star; ? = inconclusive; nt = not tested or not shown. In the library only some 2.3% were active in any assay of this set; here they are far more common.

SMILES | HIF-2a block | TWEAK Fn14 block | CF NFkB inh | LGR2 inh | KKLEB tox | iPSC survival up | Mdm2 MdmX conf | HIF-2a inh conf | HIF-1a counter
COC(=O)CSc1ccc2nnc(-c3ccc(OC)c(OC)c3)n2n1 | 19 | -48 | 7 | 14 | -15 | -1 | nt | nt | nt
Cc1c(CCC(=O)O)c(=O)oc2cc3oc4c(c3cc12)CCCC4 | 74* | 51* | -18 | -52 | 13 | 0 | nt | 83* | 47
CN1CCN(Cc2nc3ccccc3c(=O)n2Cc2nc(-c3ccc4ccccc4c3)cs2)CC1 | 62* | -121 | 4 | 90* | -45 | -3 | nt | -10 | 106*
CCCC(=O)OCCNc1cc(Sc2nccn2C)c2nonc2c1[N+](=O)[O-] | 87* | 42 | 48 | 42 | -1 | -1 | nt | 82* | 104*
COc1ccc(C(=O)/C=C/C(=O)N(CC(=O)NC2CCCCC2)Cc2cccs2)c(O)c1 | 95* | 82* | 35 | nt | -16 | 1 | nt | 95* | 101*
CCc1ccc(-c2nnn(CCC(=O)OC)n2)cc1 | 87* | 22 | 2 | nt | -5 | 0 | nt | 94* | 70*
CC(C)c1ccc(NC(=O)Nc2nc(C(N)C3CCCCC3)cs2)cc1 (stereo not drawn) | 50* | -15 | 45 | 12 | -45 | -4 | nt | 11 | 106*
C[C@H](CO)N1C[C@H](C)[C@H](CN(C)C(=O)Nc2ccc3c(c2)OCO3)Oc2c(NS(=O)(=O)c3cccs3)cccc2C1=O | nt | nt | nt | -1 | nt | nt | nt | nt | nt
C[C@H]1CN([C@@H](C)CO)C(=O)Cc2cc(NS(=O)(=O)c3ccccc3)ccc2O[C@@H]1CN(C)Cc1ccc(-c2ccccc2)cc1 | nt | nt | nt | 6 | nt | nt | nt | nt | nt
Cn1c(=S)n(C)c2ccccc21 | 55* | 2 | 6 | 10 | -8 | -1 | nt | -13 | -12
COC(=O)C1=C(C)N(Cc2ccccc2)C(=NCc2cccc(C(F)(F)F)c2)N[C@H]1c1cccc(C(F)(F)F)c1 | 1 | 6 | 16 | nt | -29 | -5 | 102* | nt | nt
CCOC(=O)Cc1csc(NC(=S)NC(=O)c2ccccc2C)n1 | 54* | 5 | 6 | -4 | 3 | -2 | nt | 58* | 17
NNC(=O)COc1ccc(-c2nccc(-c3ccc(F)cc3)n2)cc1 | 68* | 55* | -21 | -25 | 4 | 0 | nt | 79* | 52*
Cn1cc([N+](=O)[O-])c(C(=O)Nc2nc(-c3ccc(Cl)cc3)cs2)n1 | 94* | 12 | 89* | nt | -95* | -4 | nt | 86* | 105*
COc1cccc(NC(=O)N(C)C[C@H]2Oc3cc(C#Cc4ccncc4)ccc3S(=O)(=O)N([C@H](C)CO)C[C@H]2C)c1 | 43* | 31 | -2 | -8 | -16 | 9 | nt | 19 | 38
Cc1cccc(-c2ccc([C@H]3[C@@H](CO)N4C(=O)CN(C(=O)c5cccnc5)C[C@@H]34)cc2)c1 | nt | nt | nt | 2 | nt | nt | nt | nt | nt
O=[N+]([O-])c1ccc(S(=O)(=O)c2ccccc2)nc1 | 75* | 54* | 108* | 52* | -88* | 4 | 103* | 65* | 79*
Cc1ccc(S(=O)(=O)N(C)C[C@H]2Oc3ccc(NC(=O)Nc4ccccc4)cc3CC(=O)N([C@H](C)CO)C[C@@H]2C)cc1 | nt | nt | nt | 3 | nt | nt | nt | nt | nt
O=C(N/N=C/c1ccc([N+](=O)[O-])o1)c1ccc2c(c1)OCO2 | 56* | -14 | -5 | 11 | -2 | 0 | nt | 52* | 59*
CCC(=O)Nc1cccc(C(=O)/C=C/c2ccccc2)c1 | 44* | 65* | 3 | nt | -10 | -2 | nt | -46 | 101*
Clc1ccc2c(N/N=C/c3ccccc3Br)ccnc2c1 | -27 | -106 | -50 | 19 | -43 | 0 | 103* | nt | nt
C=C1CC(COc2ccc3c(C)c(Cl)c(=O)oc3c2)(c2ccccc2)OC1=O (stereo not drawn) | 85* | 83* | 91* | 49* | -71* | -5 | nt | 71* | 105*
COc1ccc(CN(C(=O)/C=C/C(=O)c2ccc(OC)cc2O)C(C(=O)NC2CCCCC2)c2ccncc2)cc1 (stereo not drawn) | 32 | 2 | -4 | 13 | 2 | -2 | nt | nt | nt
CCC(=O)OCCNc1cc(Sc2nc3ccccc3s2)c2nonc2c1[N+](=O)[O-] | 53* | 18 | -6 | 34 | 15 | 0 | nt | 36 | 61*
C[C@@H]1CC=C[C@H]2[C@H]1C(=O)N(Cc1ccccc1)[C@H]2c1ccc2ccccc2c1 | 44* | 18 | 42 | nt | -17 | 1 | nt | 8 | 52*
SMILES | HIF-2a block | TWEAK Fn14 block | CF NFkB inh | LGR2 inh | KKLEB tox | iPSC survival up | Mdm2 MdmX conf | HIF-2a inh conf | HIF-1a counter
CC(C)(C)c1ccc(Oc2ccc(NC(=O)c3ccccc3C(=O)O)cn2)cc1 | 56* | 35 | 10 | 4 | -12 | 0 | nt | 51* | 35
O=C(c1ccccc1)c1cc(Cl)ccc1N1C(=O)C=CC1=O | 75* | 5 | 58* | nt | -14 | -3 | nt | 78* | -11
Cc1ccc(S(=O)(=O)c2ccc([N+](=O)[O-])cn2)cc1 | 83* | 68* | 96* | 65* | -72* | 1 | 103* | 62* | 65*
CCOc1ccc(-c2cc(CCCC(=O)Nc3cccc(OC)c3)no2)cc1 | 42* | 57* | 6 | -17 | -6 | -1 | nt | 52* | 70*
CN1C(=O)c2cc(NC(=O)NCc3ccccc3)ccc2OC[C@@H]2O[C@@H](CC(=O)O)CC[C@H]21 | nt | nt | nt | 3 | nt | nt | nt | nt | nt
Cc1ccoc1C(=O)Nc1ccc(CC(=O)O)cc1 | 88* | 76* | 6 | nt | -5 | -3 | nt | 94* | 51*
O=C(N/N=C/c1ccc(Cl)cc1)c1n[nH]c2c1CCCC2 | -251 | -3 | 33 | -74 | 7 | 0 | nt | nt | nt
CCCC(=O)N1CCN(c2ccc(NC(=O)c3ccc([N+](=O)[O-])o3)cc2)CC1 | 94* | -6 | 90* | 18 | -63* | 0 | nt | 64* | 97*
O=c1cc(-c2ccccc2)oc2ccc(Cl)cc12 | -270 | 1 | -60 | -18 | -2 | -1 | nt | nt | nt

Screening data as filed in PubChem.
